The sample as a whole holds a higher share of hits than the screen did.
BL2 CD40 inh = inhibitors of CD40-induced NF-kB signaling, primary screen, BL2 cells, luciferase reporter, single point; inhibition, % at 10 µM; AID 1053188, 2014; CD40L-induced, 4 h; hit rate 0.94% among 83,000;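 active = mean inhibition of at least 50% with a set share of replicates also reaching that level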;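 note: 0% = neutral control wells and 100% = IKK inhibitor VII at 50 µM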
Numbers without * were called inactive; ! = not active in a repeat; [ ] = dose if it differs, or a comment.

Screening c1ccc2c(c1)NC1(CCCCC1)n1c-2nc2ccccc21 returned BL2 CD40 inh -89.
Screening CC(C)Cc1nnc(NC(=O)c2cc3c(s2)CCC3)s1 returned BL2 CD40 inh -36.
Screening Nc1nc2ccccc2cc1S(=O)(=O)c1ccccc1 returned BL2 CD40 inh 6.
For CCOC(=O)c1cc2c(=Cc3ccc(N(C)C)cc3)c3ccccc3n2[n+]1C the results were BL2 CD40 inh 24.
`COc1ccc(NC(=O)CSc2nnc(Cc3ccc(C)cc3)c(=O)n2N)cc1` gave BL2 CD40 inh 0.
COc1ccc(C(=O)N2C[C@H]3[C@@H](c4ccccc42)[C@H](CO)N3C(=O)Cc2ccccn2)cc1 was read as BL2 CD40 inh -18[25 µM].
CN1CCN(S(=O)(=O)c2ccc(NC(=O)c3cccs3)cc2)CC1 was read as BL2 CD40 inh -18.
Cc1cccc(-c2ccc([C@@H]3[C@@H](CO)N4CCCCN(S(=O)(=O)c5ccccc5F)C[C@H]34)cc2)c1 was read as BL2 CD40 inh 71*[25 µM].
Cc1nc2ccc([N+](=O)[O-])cc2[nH]1 was read as BL2 CD40 inh -4.
`N#Cc1cccc(-c2ccc(C3[C@@H]4CN(S(=O)(=O)c5ccccc5F)C[C@H]3N4)cc2)c1` (stereo not given in full) gave BL2 CD40 inh 2.
CC(=O)N(C(C)=O)c1ncnc2c1c(-c1ccc(Cl)cc1)nn2C(C)(C)C was read as BL2 CD40 inh 55*.
Screening Cc1noc(C)c1NC(=O)Nc1ccc2c(c1)C(=O)N([C@@H](C)CO)C[C@H](C)[C@H](CN(C)S(=O)(=O)c1cccs1)OCCCC[C@H](C)O2 returned BL2 CD40 inh -9[25 µM].
Cc1nc2c(Br)cc(Br)cc2cc1O was read as BL2 CD40 inh 3.
Screening O=C(Nc1ccc(NC(=O)c2cccs2)cc1)c1ccc2c(c1)OCCO2 returned BL2 CD40 inh 3.
For Cc1ccc(-n2ccnc(SCC(=O)NCCc3ccccc3)c2=O)cc1F the results were BL2 CD40 inh 54*.
For Cc1cc(C)n2nc(C(=O)OCC(=O)c3cc(C)n(C)c3C)nc2n1 the results were BL2 CD40 inh 8.
`N#Cc1cccc(-c2ccc(C3[C@@H]4CN(C(=O)C5CC5)C[C@H]3N4)cc2)c1` (stereo not given in full) gave BL2 CD40 inh 76*!.
For O=C(NCCCN1CCOCC1)c1cccc(S(=O)(=O)N2CCc3ccccc32)c1 the results were BL2 CD40 inh 2.
Screening COc1ccc2[nH]c(=O)c3c(c2c1)OC(C)(C)C=C3 returned BL2 CD40 inh 38*.
O=C1CSC(c2ccc([N+](=O)[O-])cc2)N1CCN1CCCCC1 (stereo not given) was read as BL2 CD40 inh 12.
For c1ccc(-c2ccc(-c3ccccn3)nn2)nc1 the results were BL2 CD40 inh 52*.
Screening COCCCNc1ccn2nc(-c3cc(OC)c(OC)c(OC)c3)cc2n1 returned BL2 CD40 inh 1.
For O=C(Nc1ccccc1)N1CCCCN2[C@@H](CO)[C@@H](c3ccc(C#Cc4ccccc4)cc3)[C@@H]2C1 the results were BL2 CD40 inh 28.
Screening CC1CN(C(=O)COC(=O)c2cnc(Cl)c(Cl)c2)CC(C)O1 (stereo not given) returned BL2 CD40 inh 15.
Cc1cc(C(=O)COC(=O)c2ccco2)c(C)n1Cc1ccco1 was read as BL2 CD40 inh 101*.
Screening O=C(C#Cc1ccccc1)c1ccccc1 returned BL2 CD40 inh 89*.
For C[C@H]1CN([C@@H](C)CO)C(=O)c2ccccc2-c2ccccc2CO[C@@H]1CN(C)C(=O)c1ccccc1 the results were BL2 CD40 inh -5.
COCc1cn(CC[C@@H]2CC[C@H](NC(=O)Nc3c(C)noc3C)[C@@H](CO)O2)nn1 was read as BL2 CD40 inh 0[25 µM].
`CN(C)CC(=O)N1C[C@@H]2N[C@H](C1)C2c1ccc(C2=CCCCC2)cc1` (stereo not given in full) gave BL2 CD40 inh -4[25 µM].
`N#C[C@H]1[C@H](c2ccc(C#CC3CCCC3)cc2)[C@H](CO)N1C(=O)Nc1ccc(F)cc1` gave BL2 CD40 inh 10.
Screening CC(=O)NC12CC3CC(C1)CC(C(=O)OCC(=O)c1ccc4c(c1)OCCO4)(C3)C2 returned BL2 CD40 inh 59*.
`CCN1CCN(c2cc3c(cc2F)c(=O)c(C(=O)O)cn3C2CC2)CC1` gave BL2 CD40 inh 6.
Screening Cc1ccc(C(=O)NCC(=O)OCc2cccc(Br)c2)cc1 returned BL2 CD40 inh -14.
Screening CCCCn1c(N)c(N(CCC(C)C)C(=O)CC2CCCCC2)c(=O)[nH]c1=O returned BL2 CD40 inh -3.
For O=C(N/N=C/C1CCCCC1)c1ccccn1 the results were BL2 CD40 inh -42.
Screening COc1ccc(C(=O)Nc2ccc(NC(C)=O)cc2)cc1S(=O)(=O)N1CCCC1 returned BL2 CD40 inh -1.
Cn1cccc1C(=O)OCC(=O)Nc1ccc2c(c1)OCCO2 was read as BL2 CD40 inh 55*.

Screening data (PubChem)
